# Test results taken from PubChem BioAssay (NCATS).
# Several values for one entry are separate records, joined by “and”; a condition that tells them apart may be missing. Equal entries are not always repeated. Records with an inconclusive call do not appear. Values without a mark were called inactive. Activity calls are given as the source filed them. The call rests on the fitted dose curve; in most records, active means well fitted curve in the direction sought with a large enough effect; inconclusive means small, poorly fitted or top-dose-only effect, or another doubt; inactive means no such curve, though single readings can be large; an effect the other way counts as inactive or inconclusive.
# Key:
# [1] = Quantitative highthroughput screen to assess conditional lethalithy of P12 Ichikawa cells grown in Human Plasma-Like Medium with dialyzed fetal bovine serum (HPLM+ds) (AID 1963879); details: Potency: viability; further: nearly all actives have a fitted effect of over 35% in size; on viability: series mostly up to about 46 µM
# In short: (§1)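 Each medium arm—HPLM with 10% dialyzed FBS, or RPMI1640 with 5 mM glucose and 10% untreated or dialyzed FBS—was screened against an 11-point, 3-fold compound titration for 48 h at 37 °C, with CellTiter-Glo luminescence as endpoint.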
# [2] = Quantitative highthroughput screen to assess conditional lethalithy of P12 Ichikawa cells grown in RPMI1640 with dialyzed fetal bovine serum (RPMI+ds) (AID 1963880); details: Potency: P12-Ichikawa viability; further: nearly all actives have a fitted effect of over 35% in size;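 on viability: 100% = DMSO wells and 0% = empty wells on each plate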
# In short: as §1
# [3] = Quantitative highthroughput screen to assess conditional lethalithy of SEM cells grown in Human Plasma-Like Medium with dialyzed fetal bovine serum (HPLM+ds) (AID 1963882); further: nearly all actives have a fitted effect of over 35% in size; on viability: series mostly up to about 46 µM
# In short: as §1
# [4] = Quantitative highthroughput screen to assess conditional lethalithy of SEM cells grown in RPMI1640 with unreated serum (RPMI+s) (AID 1963883); further: nearly all actives have a fitted effect of over 35% in size;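 on viability: 100% = DMSO wells and 0% = empty wells without cells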
# In short: as §1
# [5] = Quantitative highthroughput screen to assess conditional lethalithy of NOMO1 cells grown in RPMI1640 with dialyzed fetal bovine serum (RPMI+ds) (AID 1963877); further: nearly all actives have a fitted effect of over 30% in size;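 on viability: series mostly up to about 46 µM; 100% = DMSO control wells and 0% = empty wells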
# In short: as §1
# [6] = Quantitative highthroughput screen to assess conditional lethalithy of NOMO1 cells grown in Human Plasma-Like Medium with dialyzed fetal bovine serum (HPLM+ds) (AID 1963878); further: nearly all actives have a fitted effect of over 35% in size;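 on viability: 100% = DMSO wells and 0% = empty wells on each plate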
# In short: as §1
# [7] = Cellular viability qHTS for adrenocortical cancer (ACC) cell line SW-13 (AID 1963989); details: SW-13 ACC cells viability, CellTiter-Glo, 48 h; activity (max response): stronger effect = lower value; further: nearly all actives have a fitted effect of over 65% in size;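 on activity (max response): cells grown in serum-free medium with ITS supplement; on the % scale 0 is the no-effect control and ±100 the full control effect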
# In short: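 Compound titrations (up to 46 uM final, in DMSO) were applied to SW-13 cells for 48 h at 37C/5% CO2. Reading used CellTiter-Glo after 20 min at room temperature; fitted curves yielded IC50 and efficacy.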
# [8] = Cellular viability qHTS for adrenocortical cancer (ACC) cell line NCI-H295R (AID 1963990); further: nearly all actives have a fitted effect of over 60% in size
# In short: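 Readout: CellTiter-Glo luminescence, 20 min RT. Exposure: 48 h, 37C/5% CO2. Cells: NCI-H295R, ITS-DMEM serum-free. Range: up to 46 uM. Analysis: 4PL fit, IC50 plus efficacy.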
# [9] = Quantitative highthroughput screen to assess conditional lethalithy of P12 Ichikawa cells grown in RPMI1640 with untreated serum (RPMI+s) (AID 1963881); details: Potency: viability; further: nearly all actives have a fitted effect of over 35% in size;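 on viability: series mostly up to about 46 µM; 100% = DMSO wells and 0% = empty wells without cells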
# In short: as §1
# [10] = Quantitative highthroughput screen to assess conditional lethalithy of SEM cells grown in RPMI1640 with dialyzed fetal bovine serum (RPMI+ds) (AID 1963884); further: nearly all actives have a fitted effect of over 35% in size;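 on viability: series mostly up to about 46 µM; 100% = DMSO control wells and 0% = empty wells without cells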
# In short: as §1
# Potency means the concentration at half of the fitted maximal effect.
structure (smiles),measurement,setting,value
Cc1nc(-c2ccc(-c3ccc(C(=O)N4CCc5cc6c(cc54)C4(CCN(C)CC4)CO6)cc3)c(C)c2)no1,Potency,[1],inactive
same,Potency,[2],inactive
same,Potency,[3],inactive
same,Potency,[4],inactive
O=C1C=CC[C@@H]2[C@H]3CCCN4CCC[C@@H](CN12)[C@@H]34,Potency,[5],inactive
same,Potency,[6],inactive
same,Potency,[1],inactive
same,Potency,[2],inactive
same,Potency,[4],inactive
same,activity (max response),[7],-3.97%
same,Potency,[8],inactive
COc1ccc2c(c[n+](C)c3c4cc5c(cc4ccc23)OCO5)c1OC,Potency,[6],20.9 µM (active)
same,Potency,[2],14.8 µM (active)
same,Potency,[3],14.8 µM (active)
same,Potency,[4],8.33 µM (active)
COc1ccc2c(c1)CN(C)CC2c1ccc(Cl)c(Cl)c1 (stereo not given),Potency,[5],9.35 µM (active)
same,Potency,[6],3.32 µM (active)
same,Potency,[1],inactive
same,Potency,[9],inactive
C=C[C@@H]1CN2CCC1C[C@H]2[C@H](O)c1ccnc2ccccc12 (stereo not given in full),Potency,[5],18.7 µM (active)
same,Potency,[1],inactive
C[C@@H]1O[C@@H](O[C@@H]2C=C3CC[C@@H]4[C@@H](CC[C@]5(C)[C@H](c6ccc(=O)oc6)CC[C@@]45O)[C@@]3(C)CC2)[C@H](O)[C@H](O)[C@H]1O,Potency,[5],0.0469 µM (active)
same,Potency,[6],0.0332 µM (active)
same,Potency,[2],0.0235 µM (active)
same,Potency,[4],0.0469 µM (active)
COc1cc(C(=O)N2CC[C@@H](O)[C@@H](N)C2)cc2nc(-c3cc4ccccc4n3CC3CC3)n(C)c12,Potency,[5],1.17 µM (active)
same,Potency,[3],1.32 µM (active)
CC1=NN=C(c2ccc(N)cc2)c2cc3c(cc2C1)OCO3,Potency,[6],inactive
same,Potency,[3],inactive
O=C1CCC[C@@H]2[C@H]3CCCN4CCC[C@@H](CN12)[C@@H]34,Potency,[1],inactive
same,Potency,[9],inactive
C[C@@H]1[C@@H](CC(C[C@H]2O[C@@H]3O[C@]4(C)CC[C@@H]5[C@H](C)CC[C@@H]([C@H]2C)[C@@]35OO4)C[S+](=O)([O-])c2ccc(COC(=O)N(C)C)cc2)O[C@@H]2O[C@]3(C)CC[C@H]4[C@H](C)CC[C@@H]1[C@@]24OO3 (stereo not given in full),Potency,[6],0.418 µM (active)
same,Potency,[1],3.32 µM (active)
same,Potency,[4],0.418 µM (active)
same,Potency,[10],0.418 µM (active)
CC(=Cc1csc(C)n1)[C@@H]1C[C@H]2O[C@]2(C)CCC[C@H](C)[C@@H](O)[C@@H](C)C(=O)C(C)(C)[C@@H](O)CC(=O)O1,Potency,[6],inactive
same,Potency,[1],inactive
same,Potency,[2],inactive
same,Potency,[10],inactive
O=C(NCC1CCOCC1)c1cnc(Nc2ccc(Cl)cc2Cl)nc1C(F)(F)F,Potency,[5],inactive
same,Potency,[6],inactive
same,Potency,[9],inactive
same,activity (max response),[7],-11.7%
same,Potency,[8],inactive
C[C@]12CC[C@@H]3[C@@H](CCC4=CC(=O)CC[C@@H]43)[C@@H]1CC[C@@H]2OC(=O)CCc1ccccc1,Potency,[1],inactive
same,Potency,[2],inactive
same,Potency,[9],inactive
same,activity (max response),[7],-2.06%
same,Potency,[8],inactive
C#C[C@]1(O)C=C[C@@H]2[C@@H]3CCC4=CC(=O)CC[C@@H]4[C@H]3CC[C@@]21CC,Potency,[6],inactive
same,Potency,[9],inactive
same,Potency,[3],inactive
same,Potency,[10],inactive
O=c1[nH]c2ccc(Cl)cc2c(N[C@@H]2CN3CCC2CC3)c1-c1nc2ccccc2[nH]1,Potency,[1],0.469 µM (active)
c1ccc(CCCN2CCN(CCOC(c3ccccc3)c3ccccc3)CC2)cc1,Potency,[9],18.7 µM (active)
Cc1ccccc1-n1c(Cn2cnc3c(N)ncnc32)nc2cccc(C)c2c1=O,Potency,[3],0.296 µM (active)
same,Potency,[4],1.18 µM (active)
C[C@@H]1CC[C@@]2(OC1)O[C@H]1C[C@H]3[C@@H]4CC=C5C[C@@H](O[C@@H]6O[C@H](CO)[C@@H](O[C@@H]7O[C@@H](C)[C@H](O)[C@@H](O)[C@@H]7O)[C@H](O)[C@@H]6O[C@@H]6O[C@@H](C)[C@H](O)[C@@H](O)[C@@H]6O)CC[C@]5(C)[C@@H]4CC[C@]3(C)[C@@H]1[C@H]2C,Potency,[3],18.7 µM (active)
CC(O)(CS(=O)(=O)c1ccc(F)cc1)C(=O)Nc1ccc(C#N)c(C(F)(F)F)c1 (stereo not given),Potency,[4],14.8 µM (active)
CN(C)CCc1c[nH]c2ccc(O)cc12,activity (max response),[7],2.14%
same,Potency,[8],inactive
CC(C)c1c(CN(C)C(C)Cc2ccccc2)n(C)n(-c2ccccc2)c1=O (stereo not given),activity (max response),[7],5.24%
same,Potency,[8],inactive
Nc1c(Cl)c(Cl)c(Cl)c(Cl)c1Cl,activity (max response),[7],-9.89%
same,Potency,[8],inactive
CN1C(=O)NC(=O)C(C)(C2=CCCCC2)C1=O (stereo not given),activity (max response),[7],-0.484%
same,Potency,[8],inactive
CN1C(=S)CN=C(c2ccccc2)c2cc(Cl)ccc21,activity (max response),[7],-3.17%
same,Potency,[8],inactive
CC(Cc1ccccc1)NCCn1cnc2c1c(=O)n(C)c(=O)n2C (stereo not given),activity (max response),[7],-22.4%
same,Potency,[8],inactive
CC(C(O)c1ccccc1)N(C)C/C=C/c1ccccc1 (stereo not given),activity (max response),[7],-14.5%
same,Potency,[8],inactive
CC(=O)OCC1=C(C(=O)O)N2C(=O)[C@@H](N)[C@H]2SC1,activity (max response),[7],5.22%
same,Potency,[8],inactive
C#C[C@]1(O)CC[C@H]2[C@@H]3CCC4=CC(=O)CC[C@]4(C)[C@H]3CC[C@@]21C,activity (max response),[7],3.93%
same,Potency,[8],inactive
C[C@]12CC[C@H](O)CC1=CC[C@@H]1[C@@H]2CC[C@]2(C)C(=O)CC[C@@H]12,activity (max response),[7],3.86% and -7.41%
same,Potency,[8],inactive
O=[N+]([O-])c1ccc([As](=O)(O)O)cc1,activity (max response),[7],4.1%
same,Potency,[8],inactive
O=c1n(Cl)c(=O)n(Cl)c(=O)n1Cl,activity (max response),[7],8.14%
same,Potency,[8],inactive
Nc1ccc(N)cc1,activity (max response),[7],5.64%
same,Potency,[8],inactive
O=C1NCN(c2ccccc2)C12CCN(CC1COc3ccccc3O1)CC2 (stereo not given),activity (max response),[7],-9.54%
same,Potency,[8],inactive
CN1CC[C@]23c4c5ccc(O)c4O[C@H]2[C@@H](O)CC[C@H]3[C@H]1C5,activity (max response),[7],-1.35%
same,Potency,[8],inactive
CCOC(C(=O)OCCN(C)C)(c1ccccc1)c1ccccc1,activity (max response),[7],-0.322%
same,Potency,[8],inactive
CCN(CC)CCN1C(=O)CN=C(c2ccccc2F)c2cc(Cl)ccc21,activity (max response),[7],2.24%
same,Potency,[8],inactive
CCCN(CCC)C(=O)Cc1c(-c2ccc(Cl)cc2)nc2ccc(Cl)cn12,activity (max response),[7],-9.21%
same,Potency,[8],inactive
CC1COC2(c3ccccc3Cl)c3cc(Cl)ccc3NC(=O)CN12 (stereo not given),activity (max response),[7],-14.7%
same,Potency,[8],23.1 µM (active)
CC(C)[N+](C)(CCC(C(N)=O)(c1ccccc1)c1ccccc1)C(C)C,activity (max response),[7],1.8%
same,Potency,[8],inactive
Cn1c(/C=C/CO)c(CO)c2c1C(=O)C=C(N1CC1)C2=O,activity (max response),[7],-6.24%
same,Potency,[8],inactive
O=C1OC(CCN2CCCCC2)OC1(c1ccccc1)c1ccccc1 (stereo not given),activity (max response),[7],2.23%
same,Potency,[8],25.9 µM (active)
C=C[C@H]1CN2CCC1C[C@@H]2[C@@H](O)c1ccnc2ccccc12 (stereo not given in full),activity (max response),[7],-20.5%
same,Potency,[8],inactive
COc1cc(C)[nH]c(=O)c1CNC(=O)c1c(C)n([C@H](C)C2CCN(CC(F)(F)F)CC2)c2ccccc12,activity (max response),[7],8.69%
same,Potency,[8],inactive
Nc1ccc([As](=O)(O)O)cc1,activity (max response),[7],13.3%
same,Potency,[8],inactive
CC[C@]1(O)CC[C@H]2[C@@H]3CCC4=CCCC[C@@H]4[C@H]3CC[C@@]21C,Potency,[7],3.66 µM (active)
same,Potency,[8],2.91 µM (active)
COP(=S)(OC)SCN1C(=O)c2ccccc2C1=O,activity (max response),[7],6.58%
same,Potency,[8],inactive
C=C(C)[C@H]1CN[C@H](C(=O)O)[C@H]1CC(=O)O,activity (max response),[7],7.33%
same,Potency,[8],inactive
c1ccc(CN2CCNCC2)cc1,activity (max response),[7],-9.53%
same,Potency,[8],inactive
CC(Cc1ccc2c(c1)OCO2)NO (stereo not given),activity (max response),[7],-5.75%
same,Potency,[8],inactive
CNCC(=O)c1ccc(O)c(O)c1,activity (max response),[7],2.58%
same,Potency,[8],inactive
Cc1cccc(Cc2cnc[nH]2)c1C,activity (max response),[7],-10.7%
same,Potency,[8],inactive
CS(=O)(=O)c1ccc(C(=O)C2C(=O)CCCC2=O)c([N+](=O)[O-])c1,activity (max response),[7],-0.0273%
same,Potency,[8],inactive
CN[C@@H]1C[C@H]2O[C@@](C)([C@@H]1OC)n1c3ccccc3c3c4c(c5c6ccccc6n2c5c31)C(=O)NC4,Potency,[7],0.1 µM (active)
same,Potency,[8],0.282 µM (active)
CC[C@@H](CO)NC(=O)[C@@H]1C=C2c3cccc4[nH]cc(c34)C[C@H]2N(C)C1,activity (max response),[7],-27.7%
same,Potency,[8],inactive
C[C@]12CC[C@H]3[C@@H](CCC4=CC(=O)CC[C@@H]43)[C@@H]1CC[C@@H]2OC(=O)CCc1ccco1,activity (max response),[7],-19.1%
same,Potency,[8],18.4 µM (active)
Clc1ccc(CSC(Cn2ccnc2)c2ccc(Cl)cc2Cl)cc1 (stereo not given),Potency,[7],8.2 µM (active)
same,Potency,[8],4.11 µM (active)
CCN[C@@H](C)Cc1cccc(C(F)(F)F)c1,activity (max response),[7],-3.94%
same,Potency,[8],inactive
